High-throughput results deposited in PubChem BioAssay by National Center for Advancing Translational Sciences (NCATS).
Pf growth 48h: inhibits P. falciparum growth in the first generation, 48 h | P. falciparum luciferase growth in erythrocytes, 48 h | Potency, µM (doses to about 28.7 µM), without a hit: at the top dose activity change, negative = inhibition, hits mostly inhibitors | hit rate 5.9% among 310,000 | AID 504832; note: potency is the fitted concentration of half-maximal effect; % is set by controls: 0 for no effect and ±100 for the full control effect
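Read-out is firefly luciferase luminescence from an integrated reporter in P. falciparum, so falling signal marks reduced parasite growth. Infected erythrocytes were at 2% hematocrit and 0.1% parasitemia (final) in Albumax-supplemented RPMI 1640.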
Pf growth 96h: inhibits malaria parasite growth, 96 h; AID 504834; hit rate 6.9% among 320,000; P. falciparum luciferase reporter growth, 96 h; Potency, µM (top dose mostly 28.7 µM), inactives show at the highest dose activity change, negative = inhibition, hits mostly inhibitors; note: potency is the fitted concentration of half-maximal effect; % is set by controls: 0 for no effect and ±100 for the full control effect
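Infected RBCs, 2% Hct / 0.05% parasitemia final; luciferase-reporter P. falciparum; cpd 96 h, 37 C, 5% CO2; luciferase detection reagent; luminescence.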
NS1 function inh: blocks influenza NS1 protein function; AID 2326; hit rate 0.4% among 270,000; Potency, µM (series often up to 46.1 µM), inactives show at the highest dose activity, positive = more growth; calls by dose curve; note: potency is the fitted concentration of half-maximal effect; actives are rising curves; nearly all actives have a fitted effect of over 50% in size
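S. cerevisiae expressing influenza A NS1, grown in glucose, washed, then diluted 1:100 into pH 6.0 -URA galactose medium with 23 nl compound. Growth recovery read as OD600; NS1-free strain serves as control.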
Sm TGR inh: blocks Schistosoma mansoni thioredoxin glutathione reductase | AID 485364 | Potency, µM (series often up to 114 µM), inactives show at the highest dose activity change, negative = inhibition, most hits filed as inhibitors | purified TGR, DTNB reduction, TNB absorbance 405 nm | hit rate 3% among 360,000; note: potency is the fitted concentration of half-maximal effect; % is set by controls: 0 for no effect and ±100 for the full control effect; nearly all actives have a fitted effect of over 60% in size
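Kinetic colorimetric format: TGR-catalysed, NADPH-driven DTNB reduction monitored via TNB absorbance. Enzyme dispensed at 20 nM; compound exposure 15 min at room temperature before reaction start.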
Shiga inhibitor: inhibitors of Shiga toxin in Vero cells; hit rate 9.2% among 290,000; AID 2315; inhibition, % at 38.7 µM; Vero cells, Shiga toxin protein synthesis inhibition reporter; in the data active = inhibition mostly above about 28%, no sharp cut-off; inactive = mostly below about 43%; note: 0% is about no effect
Cycloheximide cs: affects cycloheximide protein synthesis inhibition readout, counter-screen | cell reporter, cycloheximide protein synthesis inhibition counterscreen | max response, % | hit rate 12% among 300,000; in the data active = max response mostly above about 13%, no sharp cut-off; inactive = mostly below about 14%; note: read at 38.3 µM for the half of the compounds with a filed dose; 0% is about no effect
* hit, by the source's call; ? = inconclusive; nt = no result given; [ ] = dose if it differs, or a comment. This is a sample that favours compounds with a hit; in the whole collection about 21% have one here. Unless noted, calls come from the whole dose curve; as a rule, active = well fitted curve in the direction sought with a large enough effect; inconclusive = small, poorly fitted or top-dose-only effect, or another doubt; inactive = no such curve, though single readings can be large; an effect the other way counts as inactive or inconclusive.

SMILES	Pf growth 48h	Pf growth 96h	NS1 function inh	Sm TGR inh	Shiga inhibitor	Cycloheximide cs
Cc1cc(N)n(-c2ccc3ccccc3c2)n1	58%	259%	24%	3%	43*	18*
COc1ccc(CNC(=O)[C@H](C)NC(=O)[C@@H]2Cc3ccccc3CN2)cc1	-1%	20%	3%	-9%	-3	2
COc1ccc(C(=O)c2c[nH]c3ccccc23)cc1	44%	?	-13%	-22%	65*	61*
CCOC(=O)c1ccc(NC(=O)c2c(NCc3cc(OC)ccc3OC)sc3c2CCC3)cc1	nt	nt	nt	-7%	nt	nt
COc1ccc(OC)c(C2=NOC(C(=O)Nc3cc(C)on3)C2)c1 (stereo unspecified)	14%	0%	0%	0%	-3	-3
COc1ccc2c(c1)C(c1ccc(C)o1)=NNC(c1ccccc1)=N2	?	0%	9%	nt	96*	42*
S=c1[nH]nc(-c2ccc(Br)cc2)n1-c1ccc2c(c1)OCCO2	?	?	14%	16%	13	12
CCOc1ccc(/C=C2\SC(=S)N(N3C(=O)C4CC4C3=O)C2=O)cc1 (stereo unspecified)	4.1µM*	-7%	0%	-2%	18	8
Cc1ccc2c(c1)c1c(c(=O)n(-c3ccccc3)c(=O)n1CC(=O)NCCC1=CCCCC1)n2C	nt	nt	nt	7%	nt	nt
COc1ccccc1NC(=O)Cn1cnc2sc(C)c(S(=O)(=O)N3CCCCC3)c2c1=O	-22%	0.52µM*	-5%	-13%	-14	-3
COc1cc(/C=C2/N=C(C3CCCCC3)OC2=O)cc(OC)c1OC	-5%	nt	2%	?	4	6
CN(CC(=O)Nc1cc(S(=O)(=O)N2CCCCCC2)ccc1Cl)Cc1ccc2c(c1)OCO2	12µM*	?	nt	-5%	nt	nt
N#C/C(=C\c1ccc[nH]1)C(=O)NCC1CCCO1 (stereo unspecified)	92%	99%	-4%	-5%	38	25*
COc1ccc(CCN2C(=O)CSC2=Nc2ccc(C)cc2C)cc1OC	2.6µM*	?	-8%	8%	-1	-1
CC(C)c1ccc(/C=C/C(=O)NCCCc2ccccc2)cc1	-2%	46%	-36%	-4%	22	7
CCOC(=O)c1sc2ncn(CC(=O)Nc3ccc(C)cc3C)c(=O)c2c1C	nt	nt	nt	19%	nt	nt
c1ccc(OCCOCCSc2ncccn2)cc1	54%	-11%	-14%	4%	45	20*
CN(Cc1ccccc1)CC(O)COc1ccc(CNCCOc2cccnc2)cc1 (stereo unspecified)	13µM*	?	3%	-30%	-16	-3
Cc1ccc2nc(C)c3c(c2c1)COC3	19%	2%	-11%	-2%	2	0
O=C(CCCOc1ccccc1)N1CCN(C(=O)c2ccco2)CC1	15%	nt	-4%	-6%	88*	21*
Cc1cc2nc(-c3ccc(SCC(=O)Nc4nccs4)nc3)[nH]c2cc1C	0%	?	2%	-2%	15	39*
CCc1cccc(NC(=O)NC2CCCCC2)c1	26%	nt	-52%	-1%	44	23*
COc1cc2c(-c3ccc4[nH]ccc4c3)c(-c3ccc(C#N)cc3)oc(=O)c2cc1OC	?	4.7µM*	nt	-7%	nt	nt
COc1cc(OC)cc(-c2ncc3ccccn23)c1	0%	-18%	-4%	?	17	11
Cc1ccc2c(C(=O)CN3CCOCC3)c(C)[nH]c2c1	-4%	22%	-1%	?	-5	7
SMILES	Pf growth 48h	Pf growth 96h	NS1 function inh	Sm TGR inh	Shiga inhibitor	Cycloheximide cs
CC(C)(C)NCC(O)COc1ccccc1C(C)(C)C (stereo unspecified)	4.7µM*	?	0%	9%	-14	-5
CCCCn1c(N)c(N(Cc2ccccc2OC)C(=O)c2ccc(N3CCCC3=O)cc2)c(=O)[nH]c1=O	-20%	?	nt	1%	nt	nt
COc1ccc(C(c2c(NC(=O)c3ccco3)sc(C)c2C)N2CCOCC2)cc1 (stereo unspecified)	?	10%	nt	-16%	nt	nt
Cc1ccc(C(=O)CNc2ccccc2C)cc1	57%	-6%	-60%	0%	118*	42*
CCOc1ccc(Nc2nc(-c3sc(N)nc3C)cs2)cc1	?	50%	16%	-8%	14	14*
O=C(/C=C/c1ccccc1)NC1CCCc2ccccc21 (stereo unspecified)	?	?	0%	10%	-7	12
Cc1ccc2nc(-c3ccc(SCC(=O)O)nc3)[nH]c2c1	81%	?	2%	5%	27	24
CN(c1cccnc1)c1ncnc2[nH]ncc12	-2%	8%	9%	1%	2	-1
O=C(c1ccc(S(=O)(=O)N2CCOCC2)cc1)N(c1ccccn1)C1CCCCC1	-10%	-1%	-1%	2%	-8	1
COc1cc(CC(NC(C)=O)C(=O)NC2CCN(C(=O)C3CC3)CC2)cc(OC)c1 (stereo unspecified)	6%	62%	2%	nt	2	-4
CC(C)C(=O)N1c2nc(-c3ccco3)nn2C2(CCCCC2)[C@@H]2CCCC[C@@H]21	nt	nt	nt	-19%	nt	nt
Cc1csc(NC(=O)CN2C(=O)c3ccccc3S2(=O)=O)n1	16%	13µM*	3%	3%	-23	-2
CCNc1nc(Cl)nc(NNC(=O)C(C)Oc2ccccc2)n1 (stereo unspecified)	12%	?	3%	-24%	-9	1
COCCCNC(=O)C1CCN(c2nc3ccc(C)cc3[nH]2)CC1	nt	nt	nt	-2%	nt	nt
O=C(Nc1ccc2nc(C3CC3)n(Cc3ccccc3)c(=O)c2c1)C1CC1	53%	-18%	2%	-8%	31*	23*
O=C1CN(C(=O)/C=C/c2ccc(Br)cc2)CCN1	16%[0.00184 µM]	38%	-1%	4%	25	17*
COc1ccc(-c2nc3ccc(C4=C(C)CC(=O)NN4)cc3[nH]2)cc1	?	7.6µM*	nt	nt	nt	nt
Cc1ccc(Nc2ccc(C(=O)O)cc2[N+](=O)[O-])cc1	nt	9.3µM*	-93%	-6%	6	6
Cc1cccc(OCc2ccc(-c3nc(C#N)c(NCc4cccnc4)o3)o2)c1	nt	nt	nt	-1%	nt	nt
Cc1cc(=O)[nH]c(N/N=C/c2ccccn2)n1	2.9µM*	?	6%	-2%	-34	14*
COc1ccc(-c2cc(C(=O)N3CCN(c4ccccc4)CC3)no2)cc1OC	1%	nt	-4%	-10%	28	6
CCOC(=O)c1ccc(NC(=O)COc2cc3oc(=O)c(CC(C)O)c(C)c3cc2Cl)cc1 (stereo unspecified)	0%	13%	7%	3%	-2	-4
Cc1c(C(=O)N2CCOCC2)c(S(=O)(=O)Nc2ccc(C(C)C)cc2)c(C)n1C	-17%	10µM*	-7%	-15%	-3	-4
CC1=CC(c2ccc(Cl)cc2)n2nc(NS(=O)(=O)c3ccc(C)cc3)nc2N1 (stereo unspecified)	4%	11%	10%	32µM*	-12	2
